This is a sample that favours compounds with a hit; in the whole collection about 8.9% have one here.
IMPase Li inh: membrane-permeable IMPase blocker, potentiated with lithium; CHO-M1 cells, IP1 TR-FRET (IP-One), carbachol + lithium; Potency, µM (highest dose often 59.4 µM), without a hit: at the highest dose activity, negative = IMPase inhibition, most hits filed as inhibitors; 0.35% of 210,000 active; AID 1457;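 further: IP1 builds up when IMPase is blocked and the TR-FRET signal falls; potency means the concentration at half of the fitted maximal effect; plate controls were basal vehicle for no effect and high inhibitor control for full effect; nearly all actives have a fitted effect of over 50% in size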
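Lithium-sensitised IP1 accumulation assay; M1-expressing CHO cells treated 30 min at 37C with compound. Competitive antibody detection by time-resolved FRET followed a 10 min room-temperature lysis step.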
ALDH1A1 inh: ALDH1A1 (human) enzyme inhibition; Potency, µM (doses to about 75.3 µM), inactives show top-dose activity, negative = inhibition, usual class: inhibitors; P00352; Purified ALDH1A1, NADH fluorescence, propionaldehyde substrate; 7.3% of 220,000 active; AID 1030; active means well fitted inhibition curve with a large enough effect, not every such curve was filed as active; inconclusive means small, poorly fitted or top-dose-only effect, or another doubt; inactive means no such curve, though single readings can be large or run the other way;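 further: potency means the concentration at half of the fitted maximal effect; plate controls were no enzyme wells and a reference inhibitor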
Target sequence (P00352 whole entry, looked up): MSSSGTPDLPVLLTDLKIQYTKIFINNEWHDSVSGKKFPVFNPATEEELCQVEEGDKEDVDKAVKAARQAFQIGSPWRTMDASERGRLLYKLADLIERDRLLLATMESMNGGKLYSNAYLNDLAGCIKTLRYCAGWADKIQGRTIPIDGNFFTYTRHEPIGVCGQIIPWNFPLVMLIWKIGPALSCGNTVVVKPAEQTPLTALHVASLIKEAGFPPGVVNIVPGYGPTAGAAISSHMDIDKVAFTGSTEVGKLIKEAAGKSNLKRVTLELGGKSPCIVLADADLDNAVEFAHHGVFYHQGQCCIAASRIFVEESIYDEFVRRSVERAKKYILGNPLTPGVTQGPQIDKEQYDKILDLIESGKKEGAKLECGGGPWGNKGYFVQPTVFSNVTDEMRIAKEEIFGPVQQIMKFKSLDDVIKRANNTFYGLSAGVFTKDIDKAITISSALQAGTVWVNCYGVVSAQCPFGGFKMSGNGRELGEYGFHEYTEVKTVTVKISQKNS
HPGD inh: inhibitors of human 15-hydroxyprostaglandin dehydrogenase (HPGD); AID 894; 4.3% of 150,000 active; P15428; purified HPGD, NADH fluorescence kinetic, PGE2 substrate; Potency, µM, for the others: at the highest dose activity change, negative = inhibition, actives largely listed as inhibitors; active means well fitted inhibition curve with a large enough effect, not every such curve was filed as active; inconclusive means small, poorly fitted or top-dose-only effect, or another doubt; inactive means no such curve, though single readings can be large or run the other way; further: potency means the concentration at half of the fitted maximal effect
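NADH formation kinetics: reaction with 30 uM PGE2 and 1 mM NAD+ (final), 20 nM enzyme, Tris-HCl pH 8 with Tween 20, after 15 min compound preincubation at room temperature. Fluorescence change, last versus first of five reads.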
NPSR antag: antagonists of human neuropeptide S receptor cAMP signaling. Q6W5P4. CHO-NPSR cells, cAMP TR-FRET, antagonist mode. 1% of 220,000 active. Potency, µM (titrated, usually from 38.3 µM), for the others: at the top dose activity change, negative = inhibition, hits mostly inhibitors; further: potency means the concentration at half of the fitted maximal effect; nearly all actives have a fitted effect of over 50% in size
ALOX12 inhib: blocks human 12-lipoxygenase activity | purified 12-hLO, xylenol orange hydroperoxide absorbance | Potency, µM (highest dose often 57.1 µM), inactives show top-dose activity change, negative = inhibition, hits mostly inhibitors | 0.12% of 150,000 active | AID 1452; further: potency means the concentration at half of the fitted maximal effect; nearly all actives have a fitted effect of over 55% in size
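Hydroperoxide output read as Fe(III)-xylenol orange absorbance, 573-to-405 nm ratio, after 30 min reaction with 40 uM arachidonic acid. Enzyme: 150 nM purified human 12hLO, 15 min compound preincubation; 25 mM Hepes pH 7.0, room temperature.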
IMPase cell inh: membrane-permeable compound that blocks inositol monophosphatase; P97697; CHO-M1 cells, IP1 accumulation, HTRF TR-FRET ratio; inhibition (IP1 accumulation), % at 46.1 µM; 120,000 tested, under 10 active; AID 901; active means well fitted curve in the direction sought with a large enough effect in the signal ratio, not every such curve was filed as active; inconclusive means small, poorly fitted or top-dose-only effect, or a change in a side signal; inactive means no such curve, though single readings can be large or run the other way; the % refers to the signal ratio;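 further: cells stimulated with carbachol in lithium chloride buffer; plate controls were DMSO basal wells for no effect and reference inhibitor wells for full effect; higher means more IMPase inhibition seen as more IP1 and lower FRET ratio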
Target sequence (P97697 whole entry, looked up): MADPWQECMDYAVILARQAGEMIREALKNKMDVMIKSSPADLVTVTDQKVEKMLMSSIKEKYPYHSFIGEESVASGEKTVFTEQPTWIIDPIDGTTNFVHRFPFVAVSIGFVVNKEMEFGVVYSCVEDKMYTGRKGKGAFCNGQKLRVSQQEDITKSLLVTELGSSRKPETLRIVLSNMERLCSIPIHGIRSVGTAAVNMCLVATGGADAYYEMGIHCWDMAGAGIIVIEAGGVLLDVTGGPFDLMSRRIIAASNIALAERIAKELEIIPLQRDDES
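Seeded CHO-M1 cells were dosed with compound at up to 46 uM, stimulated with carbachol for 30 min, then lysed in IP-One detection reagents. Higher IP1 lowers the TR-FRET signal.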
An asterisk follows results filed as active; ? = inconclusive; · = no result shown; [ ] = remark or other dose. Unless noted, the call rests on the fitted dose curve; in most records, active means well fitted curve in the direction sought with a large enough effect; inconclusive means small, poorly fitted or top-dose-only effect, or another doubt; inactive means no such curve, though single readings can be large; an effect the other way counts as inactive or inconclusive. Unless noted, on the % scale 0 is the no-effect control and ±100 the full control effect.

SMILES	IMPase Li inh	ALDH1A1 inh	HPGD inh	NPSR antag	ALOX12 inhib	IMPase cell inh
CCOc1ccccc1NC(=O)CSc1ccc([N+](=O)[O-])cc1	13.5%	20µM*	·	-18.9%	·	·
CC(=O)Nc1ccccc1	5.5%	7.9%	-7.5%	·	1.8%	·
COc1ccc2[nH]c(=O)c(CN(Cc3nnnn3Cc3ccco3)C3CCCCC3)cc2c1	-15.9%[38.3 µM]	?	?	-22.7%[46.1 µM]	?	-4.6
O=C(NN1C(=O)/C(=C/c2ccc(O)c([N+](=O)[O-])c2)SC1=S)c1ccccc1Cl	1.0%	?	·	6.31µM*	·	·
Cc1ccc(-c2cc(C(=O)Nc3ccc(S(=O)(=O)Nc4onc(C)c4C)cc3)c3ccccc3n2)cc1	20.6%	?	·	-40.1%	·	·
N[C@H](CO)C(=O)NCC(=O)O	5.3%	-4.8%[13.5 µM]	-2.9%	·	-0.1%[11.4 µM]	·
CCOc1cccc2cc(C(=O)NCCC3=CCCCC3)c(=O)oc12	6.9%	25.1µM*	·	-3.9%	·	·
CCCCCCCCS(=O)C1CCS(=O)(=O)C1 (stereo not drawn)	-9.4%[38.3 µM]	12.5%	-10.7%	3.9%[46.1 µM]	-3.3%	?
O=C(Nc1nnc(C(F)(F)F)s1)c1ccc(N2C(=O)C3C4C=CC(C4)C3C2=O)cc1 (stereo not drawn)	-10.7%[38.3 µM]	0.9%	14.1µM*	-12.9%[46.1 µM]	1.0%	-1.0
COc1ccc(CNc2cc(C)nc3ncnn23)c(OC)c1	1.7%[38.3 µM]	-15.3%	31.6µM*	-11.9%[46.1 µM]	2.2%	16.6
N=c1c2c(-c3ccccc3)c(-c3ccccc3)n(Cc3ccco3)c2ncn1Cc1ccccc1	49.7%[38.3 µM]	?	-25.5%	10µM*	-9.0%	18.6
Cc1ccc(S(=O)(=O)N(C)C)cc1NC(=O)c1cccnc1Oc1ccccc1	·	28.2µM*	·	48.4%	·	·
CC(C)(C)OC(=O)NNC(=S)NCc1ccc(Cl)cc1	-11.6%[38.3 µM]	-14.6%	1.8%	-1.2%[46.1 µM]	-8.9%	-13.3
Cc1[nH]nc(SCC(=O)NCCc2ccccc2)c1[N+](=O)[O-]	3.7%	1.6%	·	25.8%	·	·
COc1ccc(CCNC(=O)c2cc(-c3ccccc3O)n[nH]2)cc1OC	24.7%[38.3 µM]	7.4%	28.2µM*	-14.5%[46.1 µM]	-11.8%	-2.7
Cc1ccc(N=C2NC(=O)CS2)cc1	21.6%[38.3 µM]	7.6%	?	6.2%[46.1 µM]	-1.5%	7.2
COc1ccc(C(CCN(Cc2ccc(OC)c(OC)c2)C(C)=O)c2ccccc2)cc1 (stereo not drawn)	·	?	·	-19.7%[46.1 µM]	-4.3%	9.0
COCCn1c(SCC(=O)N(C)C2CCS(=O)(=O)C2)nc2ccccc2c1=O (stereo not drawn)	2.2%	9.2%	·	4.1%	·	·
O=C(NC(=S)Nc1cccc(NC(=O)c2ccccc2Cl)c1)c1cccs1	-6.5%	4.47µM*	-9.0%	-22.8%	3.5%	·
CCN(CC)c1ccc(/C=N/N2CCN(c3ccccn3)CC2)cc1	·	22.4µM*	·	-12.5%	·	·
O=C(c1ccco1)[C@@H]1[C@@H]2C(=O)N(c3ccccc3)C(=O)[C@@H]2C2c3ccccc3C=CN21 (stereo partly drawn)	10.4%[38.3 µM]	2.24µM*	?	-9.2%[46.1 µM]	-9.6%	7.1
Cc1ccccc1OCC(=O)N1N=C(C(F)(F)F)CC1(O)C(C)(C)C (stereo not drawn)	20.1%	14.1µM*	-10.6%	?	-5.9%	-0.4
Nc1ccccc1NC1=CC(=O)CC(c2ccco2)C1 (stereo not drawn)	18.2%[38.3 µM]	1.5%	-5.8%	-16.2%[46.1 µM]	-0.5%	8.9
Cc1cc(-c2nnc(-c3cccc(Cl)c3)o2)no1	·	7.6%	·	-7.2%	·	·
Cc1cc(NC(=O)CSc2nnc(NC(=O)C3CC(=O)N(c4ccccc4C)C3)s2)no1 (stereo not drawn)	?	20µM*	-21.3%	-8.7%	-2.2%	·
SMILES	IMPase Li inh	ALDH1A1 inh	HPGD inh	NPSR antag	ALOX12 inhib	IMPase cell inh
C=C(C)Cn1c(SCC(=O)N/N=C/c2ccccc2OCC(=O)O)nnc1-c1ccc(Br)cc1	·	·	·	-19.0%	·	·
COc1cc(/C=N/NC(=O)c2cc(-c3ccco3)nc3ccccc23)cc(OC)c1O	·	22.4µM*	·	27.1%	·	·
CCOC(=O)C(CC)/C(C)=N/NC(=O)c1ccc([N+](=O)[O-])cc1 (stereo not drawn)	7.8%[38.3 µM]	?	-9.0%	3.0%[46.1 µM]	0.9%	1.0
COc1ccc(C(=O)/C=C2/c3ccccc3CC(C)(C)N2C)cc1OC	-1.7%	23.8µM*	-9.5%	5.3%	2.1%	·
Cc1nnc(SCc2c(Cl)cccc2[N+](=O)[O-])s1	8.6%	-2.6%	·	5.6%	·	·
COc1ccc(S(=O)(=O)N(CCc2ccccc2)CC(=O)NC(C)C)cc1	32.2%[38.3 µM]	?	-1.2%	-10.4%[46.1 µM]	-0.7%	-1.4
CN(C)/C=C1\NC(=S)N(c2ccccc2)C1=O	2.3%	?	·	-1.6%	·	·
COc1cccc(CNC(=O)C2CCC(CNc3nc(=S)[nH]c4ccccc34)CC2)c1 (stereo not drawn)	10µM*	-10.4%	·	-10.6%	·	·
Nc1nc(SCc2ccc([N+](=O)[O-])cc2)c2ncn([C@@H]3O[C@H](CO)[C@H](O)[C@H]3O)c2n1	-17.6%	-12.6%	25.1µM*	-14.2%[46.1 µM]	·	·
CCCCOC(=O)C1=C(C)Nc2nnnn2C1c1ccccc1Cl (stereo not drawn)	20.1%[38.3 µM]	0.447µM*	-8.4%	-15.7%[46.1 µM]	-9.0%	2.1
O=C1OC(NC(=O)c2ccccc2)C(n2cc(CO)nn2)=C1Cl (stereo not drawn)	19.3%[38.3 µM]	12.6µM*	22.4µM*	-9.0%[46.1 µM]	-14.6%	2.1
COc1ccc(C2(c3ccc(O)cc3O)CC(c3ccccc3Cl)NC(=S)N2)cc1 (stereo not drawn)	0.7%	-3.2%	·	-2.0%	·	·
OC1(c2cccnc2)CCN(Cc2nnnn2C2CCCCC2)CC1	-6.5%[38.3 µM]	?	1.6%	-4.9%[46.1 µM]	3.5%	-6.4
O=S(=O)(/N=C(\[O-])C[n+]1ccccc1)c1ccc(Cl)cc1	·	·	·	-22.6%	·	·
O=C(CCN1C(=O)C2CCCCC2C1=O)Nc1nc(-c2ccc(F)c(F)c2)cs1 (stereo not drawn)	10.2%	?	·	-4.9%	·	·
C/C=C/c1ccc(OCCCNC(C)CC)c(OC)c1 (stereo not drawn)	26.4%[38.3 µM]	15.8µM*	-8.9%	-7.0%[46.1 µM]	-9.5%	1.7
CC1(C)OC(=O)N(Cc2ccco2)C1(C)O (stereo not drawn)	-13.3%[38.3 µM]	17.8µM*	-16.7%	3.7%[46.1 µM]	-2.5%	1.1
O=C(CN1CCN(c2ccc(Cl)cc2)CC1)Nc1cccc(F)c1	11.9%[38.3 µM]	2.1%	-0.7%	-16.0%[46.1 µM]	-5.8%	5.2
O=C(c1cnn(C(=O)c2cccc(S(=O)(=O)N3CCOCC3)c2)c1)c1ccccc1O	7.4%	3.55µM*	·	6.9%	·	·
CCOc1ccc(C2Nc3ccc4ccccc4c3-c3c2c(=O)oc2ccccc32)cc1 (stereo not drawn)	5.3%[38.3 µM]	?	?	10µM*	-10.3%	-4.2
O=C1N/C(=N/NC(=O)c2cccc3ccccc23)S/C1=C\c1ccccc1OCc1ccccc1	-15.0%[38.3 µM]	6.1%	-18.2%	-19.3%[46.1 µM]	-15.2%	-1.8
CCOC(=O)c1ccc(NC(=O)C2(c3ccc(Cl)cc3)CCCC2)cc1	13.7%[38.3 µM]	-6.3%	-1.6%	?	-1.8%	1.2
Cn1ccc(C(=O)N2CCCc3ccccc32)n1	0.4%[38.3 µM]	12.7%	2.4%	-3.7%[46.1 µM]	-2.4%	-0.4
CCCCOc1ccc(C(=O)NNC(=S)NC(=O)CC)cc1	13.0%	-1.6%	-1.7%	-5.2%	-18.2%	·
CCOC(=O)c1ccc(NC(=S)NNC(=O)COC)cc1	-8.6%	8.91µM*	-19.7%	2.1%	1.2%	·
